Drawing on PubChem BioAssay (NCI), this text covers growth for 40 molecules.

The structures appear in SMILES notation. About 83,000 compounds went through this panel and 20% of them were active in at least one assay; those are over-represented in the sample as a whole.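 48-hour exposure, single concentration, 96-well plates; percent growth endpoint where 0 means no net growth. Active: below 10.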 Unmarked numbers belong to inactive results. Active and inactive are the calls of the source.

The subject of this test is CCRF-CEM leukemia. Briefly: NCI-60 one-dose screen, 48 h (100 = growth as untreated, 0 = no growth, -100 = all killed). Particulars: 10 µM unless noted. As for the experimental part: Growth inhibition of the CCRF-CEM human tumor cell line is measured as a screen for anti-cancer activity. Cells are grown in 96 well plates and exposed to the test compound for 48 hours. Compounds are tested at a single concentration, which is 10^-5 M for most compounds. The reported endpoint is percent growth (GI% or GIPRCNT), where numbers from 0 - 100% represent growth inhibition, and numbers from -100% - 0 represent cell death. For example, a value of 40 represents 60% growth inhibition. A value of 0 means no net growth occurred over the course of the experiment. A value of -40 indicates 40% of cells at the beginning of the experiment died by the end of the experiment. A value of -100 means all cells are dead at the end of the experiment.
NCI-60 Human Tumor Cell Lines Screen was performed using the standard one-dose NCI protocol, which is described in more detail at https://dtp.cancer.gov/discovery_development/nci-60/default.htm.
Compounds with GIPRCNT values below 10 were considered active. Activity score was based on GIPRCNT using the following formula: […]
Score is 0 for GIPRCNT values of 100 or above, 50 for GIPRCNT values of 0, and 100 for GIPRCNT values of -100.
Consider `Cc1cccc(NC(=O)N/C(N)=N/c2nc3ccccc3s2)c1`, for which the growth is 21.4%.

Take `O=c1oc2c(cnc3ccccc32)cc1-c1cccc(Cl)c1`: the growth was 76.5%. Take `CCCCCc1ccc(S(=O)(=O)Nc2cc(-c3csc(NC(C)=O)n3)ccc2N2CCN(C)CC2)cc1`: the growth is 29.8%. Regarding `C=C(C)[C@@H]1CC[C@]2(C(=O)N3CCN(C)CC3)CC[C@]3(C)[C@H](CC[C@@H]4[C@@](C)(CCC(=O)O)[C@H](C(=C)C)CC[C@]43C)[C@@H]12`, the growth is 70.7%. On to `Cc1cc(O)c(=O)cc2c1C[C@H]1CC(C)(C)/C=C/C[C@]3(C)Oc4cc(=O)c(O)cc(C)c4C[C@H]3C[C@H](O)[C@@]1(C)O2`, for which the growth was 9.98% (active). `Cc1cccc(-c2nc(C(C)C)sc2-c2ccnc(NCCCNS(=O)(=O)c3ccc(Cl)cc3)c2)c1`: the growth is 68.4%. In the case of `COc1ccc(Oc2ccc(/C=C/C(=O)c3cc4ccccc4oc3=O)cc2)cc1`, the growth was 28.1%. On to `CCN(CC)CCOc1ccc2c(-c3ccccc3)c(-c3ccc(OC)cc3)c(=O)oc2c1`, for which the growth is 75.3%. On to `Cc1cccc(N2C(=O)/C(=C/C(Cl)=C/c3ccc([N+](=O)[O-])cc3)SC2=S)c1C`, for which the growth is 3.24% (active).

Turning to `COc1ccc(Oc2ccc(/C=C/C(=O)c3ccc(OC)c(OC)c3)cc2)cc1`, the growth is 70.3%. With `COc1ccc(C/C(C)=C(\c2ccc(Cl)cc2)c2ccc(OCCN3CCCC3)cc2)cc1`, the growth is 57.2%. Regarding `COc1ccc(C2[C@@H](Cl)C(=O)N2c2cc(OC)c(OC)c(OC)c2)cc1Cl` (stereo not given in full), the growth was 9.36% (active). To `O=C1/C(=C/c2ccc(Cl)cc2)CN(C(=O)C(Cl)Cl)C/C1=C\c1ccc(Cl)cc1` belongs 7% (active); to `O=C(CN1C(=O)S/C(=C\C(Cl)=C\c2ccccc2)C1=O)NC1CCS(=O)(=O)C1` (stereo not given), 12.3%. Take `COC(=O)c1nc(-c2ccccc2)oc1S(=O)(=O)N1CCCC(C)C1` (stereo not given): the growth is 1.21% (active).

Take `CS(=O)(=O)Nc1cc(-c2ccc3ncnc(Nc4ccc5c(cnn5Cc5ccncc5)c4)c3c2)cnc1Cl`: the growth was 33.1%. Regarding `CCCn1c(=S)sc2c(NNC(C)=O)nc(C)nc21`, the growth is 88%.

Consider `Cc1oc(-c2ccc(Cl)cc2)nc1C1=NN(C(=O)c2ccncc2)C(c2ccccc2)C1` (stereo not given), for which the growth is 93.4%. Consider `COc1cc(N2C(=O)[C@H](Cl)C2c2ccc(SC)cc2)cc(OC)c1OC` (stereo not given in full), for which the growth is 11.4%. Under `C=CC(=O)Nc1cccc(Oc2nccc(Nc3nnc(-c4ccc(Br)cc4)s3)n2)c1` stands 87.3%. Take `N#Cc1ccc(O)c(C2=NCC(c3ccc(-c4ccccc4)cc3)O2)c1` (stereo not given): the growth was 11.6%.

Regarding `COc1cc(Cc2cc(OC)c(O)c(OC)c2)cc(OC)c1O`, the growth is 59.9%. Under `COCCOC(C)C(/C=N/NC(N)=S)=N/NC(N)=S` (stereo not given) stands 42.6%. As to `S=c1ccnc[nH]1`, the growth is 123%. On to `Cc1c(O)cc(-c2cnc(N/N=C/c3ccccc3)s2)c(O)c1C`, for which the growth is 8.48% (active). To `O=C(C1=Cc2cc3ccccc3n2Cc2cnnn21)c1ccc(F)cc1` belongs 97.8%. For the molecule `O=C(Nc1cc(Cl)ccc1O)c1ccccc1Nc1ccnc(C(F)(F)F)c1`, the growth is -2.43% (active).

`Nc1c(C(=O)Nc2cccc3ncccc23)sc2nc3c(cc12)CN(Cc1ccccc1)CC3`: the growth was 69.6%. To `O=C1C=CC2(O)OC/C(=C\c3ccccc3)C(O)=C2C1=O` (stereo not given) belongs 2.55% (active). Take `CN(C)CCC(CCN(C)C)(C(=O)O)c1ccccc1`: the growth is 100%. `O=C(/C=C/c1cn(-c2ccccc2)nc1-c1ccccc1)CCC(=O)NO`: the growth is 93.2%. `Cc1ccc(C2CC(c3cccc(Nc4ccncc4)c3)=Nc3c(N)nc(N)nc3N2)cc1` (stereo not given): the growth is 33.9%. For the molecule `CCCCCCCCCCOC(=O)c1nn(C(C)=O)c2cc(C)c(C)cc12`, the growth is 92.2%.

Consider `CNC(=O)c1cc(Oc2ccc3c(c2)sc2nc(-c4ccc(Cl)c(C(F)(F)F)c4)cn23)ccn1`, for which the growth was 47.4%.

For the molecule `CCOC(=O)c1cnn(CC(C)O)c1NC(=O)NCc1ccccc1C(F)(F)F` (stereo not given), the growth was 114%.

Consider `COc1ccc(/C=C2\CN(C(=O)C(Cl)Cl)C/C(=C\c3ccc(OC)c(OC)c3)C2=O)cc1OC`, for which the growth is 12%. As for `CC1(C)CC[C@]23CC[C@]4(C)[C@H](CC[C@@H]5[C@@]6(C)C/C(=C/O)C(=O)C(C)(C)[C@@H]6CC[C@]54C)[C@H]2[C@H]1OC3`, the growth is 99.5%. As to `Oc1nc(NCc2ccccc2)sc1/C=C1\C=Nc2ncccc21`, the growth was 49.6%. For the molecule `Nc1nc(N)c2c(n1)NC(c1cccc(Nc3ccnc4cc(C(F)(F)F)ccc34)c1)CC(c1ccc3c(c1)OCO3)=N2` (stereo not given), the growth was 50.9%. On to `O=C(Cn1nc(-c2cccc3ccccc23)ccc1=O)NCc1cccc(Cl)c1`, for which the growth was 43.9% [50 µM].
